Potency data for 31 compounds are collected here from PubChem BioAssay (NCATS).

SMILES strings stand for the structures. Inconclusive results are not listed. Entries that show only a call come without a potency. Activity calls are given as the source filed them. Calls follow the shape of the dose curve; as a rule, active = well fitted inhibition curve with a large enough effect; inconclusive = small, poorly fitted or top-dose-only effect; inactive = flat fitted curve, though single readings scatter. Peptide text beside a SMILES is read from it.

For this assay, the system named is Zika virus NS2B-NS3 protease. The experiment in a line: Primary screen GU AMC qHTS for Zika virus inhibitors (AID 1347154). Also: nearly all actives have a fitted effect of over 70% in size. Particulars: Zika NS2B-NS3 unlinked protease, AMC fluorogenic substrate; series mostly up to 54.1 µM. Summed up:
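Unlinked Zika NS2B hydrophilic domain/NS3 protease domain noncovalent complex (25 nM final) in 10 mM Tris-HCl pH 8.0, 0.01% Tween 20, with AMC peptide substrate. Fluorescence (ex 340, em 450 nm) change over 15 min, room temperature; percent inhibition fitted to 4-parameter Hill equation.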
On to `CC1=C(C(=O)O)N2C(=O)[C@@H](NC(=O)[C@H](N)C3=CCC=CC3)[C@H]2SC1`, for which the Potency entry is “inactive”. As for `Cc1cc2c(s1)Nc1ccccc1N=C2N1CCN(C)CC1`, the Potency entry was “inactive”. With `c1ccc2[nH]c(-c3cscn3)nc2c1`, the Potency entry is “inactive”. Under `CN(C)C(=O)COC(=O)Cc1ccc(OC(=O)c2ccc(N=C(N)N)cc2)cc1` stands “inactive”. For the compound `OC(CN1CCN(c2cccc(Cl)c2)CC1)C(c1ccccc1)c1ccccc1` (stereo unspecified), the Potency entry was “inactive”. With `CCCCCCCCOc1ccccc1C(=O)Nc1ccc(C(=O)OCC[N+](C)(CC)CC)cc1`, the Potency result was “inactive”. In the case of `Nc1cc(C(Cl)=C(Cl)Cl)c(S(N)(=O)=O)cc1S(N)(=O)=O`, the Potency entry was “inactive”. With `CC(C)[C@H](N)C(=O)OCCOCn1cnc2c(=O)[nH]c(N)nc21`, the Potency result is “inactive”. As to `COc1cc(OC)c(C(=O)CCCN2CCCC2)c(OC)c1`, the Potency result was “inactive”. In the case of `COc1ccc(C2(C#N)CCC(C(=O)O)CC2)cc1OC1CCCC1` (stereo unspecified), the Potency result was “inactive”. Consider `CCCCC(CC)COC(=O)C(C#N)=C(c1ccccc1)c1ccccc1` (stereo unspecified), for which the Potency result is “inactive”. Under `COC1=C(OC)C(=O)C(CCCCCCCCCCO)=C(C)C1=O` stands “inactive”; under `Cc1cccc(C)c1OCC(=O)N[C@@H](Cc1ccccc1)[C@@H](O)C[C@H](Cc1ccccc1)NC(=O)[C@H](C(C)C)N1CCCNC1=O`, “inactive”. As for `COC(=O)[C@H](Cc1ccccc1)NC(=O)[C@@H](N)CC(=O)O` (H-Asp-Phe-OMe), the Potency entry was “inactive”. As to `COc1cc2c(N3CCN(C(=O)Nc4ccc(OC(C)C)cc4)CC3)ncnc2cc1OCCCN1CCCCC1`, the Potency result is “inactive”. Turning to `O=C(NC(Cc1cc(=O)[nH]c2ccccc12)C(=O)O)c1ccc(Cl)cc1` (stereo unspecified), the Potency result is “inactive”.

As to `O=c1oc2cc(O)ccc2s1`, the Potency result was “inactive”. As to `Cc1ccc(S(=O)(=O)NC(=O)NN2CC3CCCC3C2)cc1` (stereo unspecified), the Potency entry was “inactive”.

In the case of `CCC1=C(C)CN(C(=O)NCCc2ccc(S(=O)(=O)NC(=O)NC3CCC(C)CC3)cc2)C1=O` (stereo unspecified), the Potency entry was “inactive”. Turning to `CN1C(C(=O)Nc2ccccn2)=C(O)c2sccc2S1(=O)=O`, the Potency result was “inactive”.

`COC(=O)C1=C(C)NC(C)=C(C(=O)OC(C)C)C1c1cccc2nonc12` (stereo unspecified): the Potency result was “inactive”. On to `Cc1cccc(CN2CCN(C(c3ccccc3)c3ccc(Cl)cc3)CC2)c1` (stereo unspecified), for which the Potency entry was “inactive”. As for `COC(=O)N[C@H](C(=O)N[C@@H](Cc1ccccc1)[C@@H](O)CN(Cc1ccc(-c2ccccn2)cc1)NC(=O)[C@@H](NC(=O)OC)C(C)(C)C)C(C)(C)C`, the Potency entry is “inactive”.

As to `CCCS(=O)c1ccc2nc(NC(=O)OC)[nH]c2c1` (stereo unspecified), the Potency entry is “inactive”.

In the case of `NS(=O)(=O)c1cc(C(=O)O)c(NCc2ccco2)cc1Cl`, the Potency result is “inactive”. Take `O=C(NCCO[N+](=O)[O-])c1cccnc1`: the Potency entry is “inactive”.

Consider `Nc1cccc2c1CN(C1CCC(=O)NC1=O)C2=O` (stereo unspecified), for which the Potency result is “inactive”. `Cc1nc2n(c(=O)c1CCN1CCC(c3noc4cc(F)ccc34)CC1)CCCC2`: the Potency entry was “inactive”. For the compound `N=C(N)c1ccc2cc(OC(=O)c3ccc(N=C(N)N)cc3)ccc2c1`, the Potency entry is “inactive”. In the case of `CCC(C)(Oc1ccc(C2(c3ccc(OC(C)(CC)C(=O)O)cc3)CCCCC2)cc1)C(=O)O` (stereo unspecified), the Potency entry was “inactive”. Under `CN(c1nccc(=O)[nH]1)C1CCN(c2nc3ccccc3n2Cc2ccc(F)cc2)CC1` stands “inactive”.
